Assay outcomes as filed in PubChem.
Shown are actives, neighbours in structure and some others; about 2.4% of the full set was active somewhere.
Dyrk1A ADPGlo: blocks rat Dyrk1A kinase activity | hit rate 0.43% among 310,000 | Q63470 | ADP-Glo luminescence, NFATc1 peptide | inhibition, % at 12.5 µM;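 also: plate controls were vehicle with enzyme for no effect and no enzyme for full effect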
Wnt bcat act: Wnt/beta-catenin pathway activation. Wnt/beta-catenin reporter cell assay, activator, plate reader. activation, % at 9.35 µM. hit rate 1.2% among 300,000. AID 743398; in the data active = activation above about 30%, passing the limit was not always enough;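 also: 0% = neutral control wells and 100% = positive control wells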
GSIS activator: GLuc luminescence reporter in INS-1E cells, primary screen for activators of glucose-dependent secretion of insulin. activation, % at 16.6 µM. INS-1E GLuc reporter insulin secretion, 2-3 h. hit rate 0.61% among 370,000. AID 743287;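 active = lowest replicate activation of at least 40%, so every replicate reaches that level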;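 also: 0% = median of neutral control wells and 100% = median of IBMX positive control wells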
NSD2 inh: inhibitors of human histone methyltransferase NSD2; O96028; NSD2 peptide methylation, AlphaScreen, 120 min; inhibition, % at 12.5 µM; hit rate 0.54% among 310,000; AID 743445
Target sequence (O96028 whole entry, looked up): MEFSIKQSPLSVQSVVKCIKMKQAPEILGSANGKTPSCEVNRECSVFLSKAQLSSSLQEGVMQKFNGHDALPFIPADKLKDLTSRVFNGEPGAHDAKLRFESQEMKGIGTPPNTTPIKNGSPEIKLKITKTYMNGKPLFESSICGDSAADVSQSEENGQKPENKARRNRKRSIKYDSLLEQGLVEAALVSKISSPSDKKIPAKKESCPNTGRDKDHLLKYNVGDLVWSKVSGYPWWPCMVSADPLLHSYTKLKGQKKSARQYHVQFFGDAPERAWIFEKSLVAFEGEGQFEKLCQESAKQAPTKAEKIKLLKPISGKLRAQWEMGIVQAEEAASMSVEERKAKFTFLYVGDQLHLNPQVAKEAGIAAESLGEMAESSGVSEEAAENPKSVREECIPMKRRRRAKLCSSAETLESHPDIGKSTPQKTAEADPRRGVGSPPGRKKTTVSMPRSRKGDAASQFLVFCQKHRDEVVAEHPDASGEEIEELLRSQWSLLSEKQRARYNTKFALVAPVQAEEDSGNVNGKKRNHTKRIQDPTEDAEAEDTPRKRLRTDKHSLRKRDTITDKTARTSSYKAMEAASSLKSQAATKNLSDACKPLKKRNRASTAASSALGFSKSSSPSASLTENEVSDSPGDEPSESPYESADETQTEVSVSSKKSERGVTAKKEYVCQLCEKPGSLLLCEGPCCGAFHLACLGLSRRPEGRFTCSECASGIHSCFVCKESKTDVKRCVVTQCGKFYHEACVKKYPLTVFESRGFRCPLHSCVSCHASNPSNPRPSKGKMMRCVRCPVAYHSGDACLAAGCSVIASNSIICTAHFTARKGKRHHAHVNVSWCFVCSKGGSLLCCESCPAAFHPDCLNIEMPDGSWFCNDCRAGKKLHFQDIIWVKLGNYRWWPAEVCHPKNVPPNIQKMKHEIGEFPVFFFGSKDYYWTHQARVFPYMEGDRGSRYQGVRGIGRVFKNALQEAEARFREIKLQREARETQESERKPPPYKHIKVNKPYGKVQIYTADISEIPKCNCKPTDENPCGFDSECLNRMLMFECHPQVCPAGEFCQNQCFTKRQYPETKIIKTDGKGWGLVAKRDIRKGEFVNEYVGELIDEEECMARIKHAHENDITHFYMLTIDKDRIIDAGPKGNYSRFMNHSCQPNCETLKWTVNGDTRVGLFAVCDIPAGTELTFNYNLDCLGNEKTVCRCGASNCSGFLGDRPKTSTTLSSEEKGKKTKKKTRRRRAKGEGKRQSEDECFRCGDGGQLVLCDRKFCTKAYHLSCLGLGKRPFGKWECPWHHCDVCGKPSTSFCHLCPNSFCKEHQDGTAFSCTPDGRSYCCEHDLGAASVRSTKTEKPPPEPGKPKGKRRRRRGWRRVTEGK
MITF TRPM1 HTS: increases MITF-driven TRPM1 promoter luciferase signal | hit rate 0.75% among 300,000 | activation, % at 12.5 µM | SK-MEL-5 TRPM1-promoter luciferase, 24 h; % of positive control, neutral wells = 0;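 active = mean activation of at least 80% with every replicate also reaching 80%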;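 also: 0% = neutral control wells and 100% = parthenolide positive control wells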
miR122 inh: miR-122 inhibition in Huh7 cells | AID 602342 | Huh7 miR-122 Renilla luciferase sensor, 48 h; neutral wells = 0, positive control = 100 | activation (reporter increase), % at 12.5 µM | hit rate 0.3% among 340,000;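 active = mean replicate activation score at least 90 and every replicate individually at or above 90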;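 also: higher luciferase means less miR-122 activity so hits act as miR-122 inhibitors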
AlphaScreen art: AlphaScreen assay artifact in NSD2 counter-screen | shares compounds with NSD2 inh | AlphaScreen artifact counterscreen, preloaded methylated H4 peptide | AC35, µM (titrated, usually from 10 µM), for the others: top-dose activity change, negative = signal loss | hit rate 9.4% among 1,500 | AID 1053174; call rule not given here
The depositor's hits bear a star; ? = inconclusive; nt = no result given; [ ] = another dose, or the depositor's remark. Rule as the data show it, unless noted: active = inhibition above about 50%; inactive = the rest.

SMILES | Dyrk1A ADPGlo | Wnt bcat act | GSIS activator | NSD2 inh | MITF TRPM1 HTS | miR122 inh | AlphaScreen art
N#Cc1c(NC(=O)c2ccc(Br)o2)n(-c2ccccc2)c2nc3ccccc3nc12 | 12 | 13 | -5 | 177* | -3 | 20 | 1%
COc1ccc2c(C)cc(=O)oc2c1 | 0 | 1 | nt | nt | 7 | -4 | nt
O=C(O)CC1S/C(=N/N=C/c2ccc(-c3ccc(Cl)cc3[N+](=O)[O-])o2)NC1=O (centres undefined) | 15 | 3 | nt | 60* | nt | -2 | -8%
CC(Nc1cccc2ccccc12)C(=O)N/N=C/c1ccccn1 (centres undefined) | 10 | nt | nt | 132* | -26 | 14 | -8%
COCC(=O)Nc1ccc2c(c1)OC[C@@H](C)N(Cc1cccc(F)c1)C[C@H](C)[C@@H](OC)CN(C)C2=O | nt | nt | -10 | nt | nt | nt | nt
CCOc1ccccc1NCc1nnc(-c2ccccc2)o1 | 12 | 4 | -2 | 66* | -6 | 3 | -2%
Cc1cc(C=O)c(C)n1-c1cc(C(=O)O)cc(C(=O)O)c1 | -6 | -3 | 9 | 84* | 5 | nt | -5%
O=C(COC(=O)c1ccco1)c1ccc(Cl)cc1 | 14 | 1 | 32 | 0 | 19 | nt | nt
CS(=O)(=O)N(CC(=O)NCc1ccc2c(c1)OCO2)c1cccc(Cl)c1 | -2 | 1 | -16 | 106* | -5 | -3 | -2%
CCOC(=S)SCC(=O)Nc1nc(C)c(C)s1 | 3 | -1 | -7 | 51* | 11 | 6 | -2%
COc1ccc(CCNC(=O)CN2C(=O)C(=O)N(C3CCCC3)C2=O)cc1OC | nt | -2 | nt | 55* | 5 | nt | 0%
C[C@@H]1CN([C@H](C)CO)C(=O)Cc2cc(NC(=O)c3ccncc3)ccc2O[C@H]1CN(C)Cc1ccccc1 | nt | nt | 12 | nt | nt | 1[16.7 µM] | nt
CCOc1ccc2[nH]c(C)cc(=O)c2c1 | 29 | 0 | 5 | nt | -1 | -1 | nt
CSc1ncccc1C(=O)OCC(=O)N1CC2(C)CC1CC(C)(C)C2 (centres undefined) | 0 | -3 | nt | 53* | -7 | -3 | -5%
CC(C)(C)c1ccc(S(=O)(=O)Nc2ccc(C(=O)N3CCCC3)cc2)cc1 | 4 | 1 | -16 | 8 | -4 | nt | nt
O=C(N[C@H]1CC[C@@H](CC(=O)N2CCOCC2)O[C@H]1CO)c1ccc2c(c1)OCO2 | nt | nt | -1 | nt | nt | nt | nt
O=C1C=CC(=O)c2c(O)c(N3CCN(CCO)CC3)c(Cl)c(O)c21 | 16 | -6 | -35 | 103* | -99 | -18 | -5%
C[C@H](CO)N1C[C@H](C)[C@@H](CN(C)C(=O)C2CCC2)Oc2ncc(-c3ccncc3)cc2C1=O | nt | nt | 2 | nt | nt | 2[16.7 µM] | nt
Cc1ccc(NC(=S)NNc2ccc([N+](=O)[O-])cc2S(=O)(=O)Nc2ccccc2C(=O)O)cc1C | 1 | 9 | -6 | 44 | -3 | -1 | nt
Cc1ccc(C(=O)NC2(O)C(=O)c3ccccc3C2=O)cc1C | 25 | -1 | -21 | 110* | nt | -2 | 3%
OCCNC(=S)Nc1ccc2nsnc2c1 | 17 | 2 | 6 | 96* | -5 | 13 | -3%
CCN1/C(=C/c2ccc3cc(C)ccc3[n+]2CC)Sc2ccccc21 | 5 | -2 | -41 | 45 | -101 | nt | nt
CCCCN1C(=O)C(=Nc2cccc3cnccc23)c2ccccc21 | 15 | 0 | 4 | 74* | -13 | nt | -1%
CCN(CC)CCCN(Cc1cc2ccc(C)c(C)c2[nH]c1=O)C(=O)NC1CCCCC1 | 4 | nt | nt | 63* | -4 | 8 | -7%
C[C@@H]1CCCCO[C@H](CN(C)C(=O)C2CCCCC2)[C@H](C)CN([C@@H](C)CO)C(=O)c2cc(NC(=O)C3CCCCC3)ccc2O1 | nt | nt | -30 | nt | nt | -12[16.7 µM] | nt
SMILES | Dyrk1A ADPGlo | Wnt bcat act | GSIS activator | NSD2 inh | MITF TRPM1 HTS | miR122 inh | AlphaScreen art
CC(C)(C)c1[nH]nc2c1C(c1ccoc1)C(C#N)=C(N)O2 (centres undefined) | -3 | 0 | nt | 76* | 9 | -7 | -2%
Cc1ccc(N2CS(=O)(=O)/C(=C/N(C)C)C2=O)cc1 | 6 | 49* | nt | 64* | 68 | -15 | -1%
COC(=O)c1cccc(-c2ccc(C(c3c(C)[nH][nH]c3=O)c3c(C)[nH][nH]c3=O)o2)c1 | 16 | -7 | -1 | 107* | -3 | 10 | -5%
COCC(=O)Nc1ccc2c(c1)OC[C@H](C)N(Cc1cccc(F)c1)C[C@@H](C)[C@@H](OC)CN(C)C2=O | nt | nt | -2 | nt | nt | nt | nt
C[C@H](O)C#Cc1ccc([C@H]2[C@@H](CO)N3CCCCN(C(=O)c4cccc(F)c4)C[C@@H]23)cc1 | nt | nt | -1 | nt | nt | -6[16.7 µM] | nt
CNCCCC1c2ccccc2C=Cc2ccccc21 | 12 | 0 | -26 | nt | 13 | -5 | nt
CC(=O)Nc1ccc(Nc2nc(-c3sc(NC(C)=O)nc3C)cs2)cc1 | 20 | 1 | -14 | 3 | nt | -27 | nt
CC(=O)N1[C@H](C(=O)N(C)C)[C@@H](CO)[C@@H]2Cn3c(ccc(-c4ccc(F)cc4)c3=O)[C@@H]21 | nt | nt | 15 | nt | nt | -2[16.7 µM] | nt
COc1ccccc1/C=N/Nc1cc(C)nc(N2CCOCC2)n1 | 0 | 2 | nt | 57* | nt | nt | 0%
CO[C@@H]1CN(C)C(=O)c2ccc(NC(C)=O)cc2OC[C@H](C)N(C(=O)c2cccnc2)C[C@H]1C | nt | nt | -5 | nt | nt | -1[16.7 µM] | nt
Nc1c(/C=C2/C=CC(=O)C(O)=C2)c(=O)nc2sc(CC(=O)N3CCOCC3)nn12 | nt | -1 | -7 | 114* | -1 | nt | 3.6µM*
C[C@H](CO)N1C[C@H](C)[C@H](CN(C)Cc2ccncc2)Oc2ccc(NS(=O)(=O)c3ccc(Cl)cc3)cc2C1=O | nt | nt | 1 | nt | nt | -3[16.7 µM] | nt
CCNC(=S)N1CCn2c(nc3ccccc32)C1 | 1 | 0 | -4 | 0 | -5 | -10 | nt
COCCCNc1ncnc2c1sc1nc(-c3ccco3)c3c(c12)CC(C)(C)OC3 | 4 | 6 | -10 | 26 | -4 | nt | nt
COc1ccc(C#Cc2ccc3c(c2)[C@H]2[C@H](CCN2C(=O)CC2CC2)[C@@H](CO)N3)cc1 | nt | nt | 15 | nt | nt | 9[16.7 µM] | nt
Cc1cc(C)n(-c2ccc(C(=O)Nc3nc4ccccc4s3)cc2)n1 | 31 | ? | nt | -2 | 56 | 1 | nt
C=CCn1c(NS(=O)(=O)c2ccccc2)c(S(=O)(=O)c2ccc(C)cc2)c2nc3ccccc3nc21 | -66 | -2 | 13 | 115* | 19 | -2 | -6%
O=C(O)CSc1cc(NS(=O)(=O)c2ccc(Br)cc2)c2ccccc2c1O | -1 | 9 | -39 | 107* | -46 | -1 | -6%
Cc1cccc(OCCn2c(=S)[nH]c3ccccc32)c1 | 6 | nt | nt | 113* | 16 | nt | 4%
O=C1CC(=O)Nc2cc(S(=O)(=O)Nc3ccc(Cl)c(C(F)(F)F)c3)ccc2N1 | -4 | -1 | 7 | 52* | 10 | -4 | -1%
COC(=O)c1ccc(C(c2c(C)[nH][nH]c2=O)c2c(C)[nH][nH]c2=O)cc1 | 0 | -5 | -19 | 0 | 1 | -6 | nt
CCCNC(=O)[C@@H]1[C@@H](CO)[C@@H]2Cn3c(ccc(/C=C/c4ccccc4)c3=O)[C@@H]2N1CC | nt | nt | -13 | nt | nt | nt | nt
C[C@H](CO)N1C[C@H](C)[C@H](CN(C)Cc2ccc(C(=O)Nc3ccccc3N)cc2)Oc2ccc(N(C)C)cc2C1=O | nt | nt | 26 | nt | nt | ? | nt
CNCCCC12CCC(c3ccccc31)c1ccccc12 | 1 | -2 | -2 | 84* | 8 | -4 | 1%
O=S(=O)(c1ccc(-c2nnco2)cc1)N1CCCCC1 | -4 | -1 | -5 | 93* | 3 | 16 | -1%
